Assay outcomes as filed in PubChem.
This is a sample that favours compounds with a hit; in the whole collection about 28% have one here.
CYP2C9 inhib: blocks human cytochrome P450 2C9 | CYP2C9 Supersomes, luciferin-H conversion, luminescence | inhibition, % at 5 µM | hit rate 20% among 96,000 | AID 777;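 active means blocking of liver enzyme CYP2C9 beyond about 50% at 5 µM, limit read from the data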
CD11b adhes enh: enhancers of human CD11b/CD18 binding to fibrinogen. hit rate 0.07% among 93,000. K562 CD11b/CD18 adhesion to fibrinogen, ATPlite luminescence. P05107+P11215. activation, % at 10 µM;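 active means 10 µM primary screen giving 50% or more activity, confirmed by 40% or more on retest at that dose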
Target sequence (P05107 whole entry, looked up, other chains not shown): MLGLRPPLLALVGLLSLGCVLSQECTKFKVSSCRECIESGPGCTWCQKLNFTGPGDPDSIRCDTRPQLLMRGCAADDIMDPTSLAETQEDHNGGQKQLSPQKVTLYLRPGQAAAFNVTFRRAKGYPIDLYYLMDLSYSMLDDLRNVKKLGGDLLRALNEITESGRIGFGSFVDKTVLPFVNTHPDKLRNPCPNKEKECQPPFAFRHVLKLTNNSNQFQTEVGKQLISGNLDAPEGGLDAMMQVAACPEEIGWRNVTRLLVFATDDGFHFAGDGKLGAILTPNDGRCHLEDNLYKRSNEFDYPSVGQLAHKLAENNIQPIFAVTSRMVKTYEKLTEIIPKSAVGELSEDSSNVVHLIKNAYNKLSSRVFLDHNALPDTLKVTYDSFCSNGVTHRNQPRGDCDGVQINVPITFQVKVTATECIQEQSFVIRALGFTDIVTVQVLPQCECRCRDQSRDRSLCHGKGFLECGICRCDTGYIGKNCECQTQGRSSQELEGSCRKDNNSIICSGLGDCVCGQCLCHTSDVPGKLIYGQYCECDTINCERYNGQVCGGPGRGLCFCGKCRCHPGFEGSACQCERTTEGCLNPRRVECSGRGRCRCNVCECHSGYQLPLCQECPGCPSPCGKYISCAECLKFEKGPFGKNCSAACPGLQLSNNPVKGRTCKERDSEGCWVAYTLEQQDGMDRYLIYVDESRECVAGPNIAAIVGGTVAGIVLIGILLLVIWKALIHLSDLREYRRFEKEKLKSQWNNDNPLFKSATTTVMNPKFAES
CYP2C19 inh: blocks human cytochrome P450 2C19; P33261; CYP2C19 Supersomes, luciferin-H EGE luminescence, 30 min; inhibition, % at 5 µM; hit rate 21% among 96,000;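 active means CYP2C19 inhibition above a set limit at 5 µM in the primary screen, cut at about 50% in these data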;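 further: plate controls were negative control wells for no effect and 2.5 mM tranylcypromine positive control for full effect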
CYP2C9 activ: increases human cytochrome P450 2C9 activity. P11712. recombinant CYP2C9, luciferin-H conversion, luminescence; stronger effect = higher value; factor 1 = untreated enzyme, 0 = blocked. activation factor at 5 µM. hit rate 1.4% among 96,000;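 active means activation factor of 2 or more for CYP2C9 at a 5 µM dose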;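 further: 0 = sulfaphenazole-blocked wells and 1 = vehicle-only wells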
CYP2C19 activ: activators of human cytochrome P450 2C19 | P33261 | recombinant CYP2C19, luciferin-H EGE luminescence; stronger effect = higher value; 0 = fully inhibited enzyme, 1 = untreated enzyme | activation factor at 5 µM | 96,000 tested, under 10 active;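 active means activation factor of at least 2 at 5 µM in the primary screen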;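 further: 0 = wells with 2.5 mM tranylcypromine and 1 = vehicle-only wells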
CD11b adhes inh: blocks human CD11b/CD18 adhesion to fibrinogen. inhibition, % at 10 µM. AID 1497. P05107+P11215. hit rate 0.54% among 93,000. K562 CD11b/CD18 adhesion to fibrinogen, ATPlite luminescence; Mn2+ added to activate the integrin;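 active means primary inhibition of 50% or more at 10 µM, then 40% or more on retest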
* hit, by the source's call; . = not tested or not shown.

SMILES	CYP2C9 inhib	CD11b adhes enh	CYP2C19 inh	CYP2C9 activ	CYP2C19 activ	CD11b adhes inh
Cc1cc(Cl)c(S(=O)(=O)NCc2ccncc2)cc1OCC(N)=O	16	-1	45	0.8	0.6	18
Nc1cc(-c2ccc(Br)cc2)nn1S(=O)(=O)c1ccccc1	35	5	8	0.7	0.9	-11
O=[N+]([O-])c1cccc(N/N=C/c2cccc3ccccc23)c1	.	5	.	.	.	-2
O=C(N1CCOCC1)C(F)(F)C(F)(F)C(F)(F)C(F)(F)C(=O)N1CCOCC1	-5	-3	1	1.1	1	1
COc1ccc(C)cc1S(=O)(=O)N(C)CC(=O)NC1CC1	14	-1	3	0.9	1	-1
COc1ccc(C2=NN(C(C#N)c3ccc(OC)c(OC)c3)C(c3ccccc3)C2)cc1 (centres undefined)	68*	-4	42	0.3	0.6	-10
CCN1CCN(C(=S)c2ccc(OCC(=O)N3CCOCC3)cc2)CC1	-1	-1	6	1	0.9	-3
N#Cc1c(NC(=O)CSc2ncnc3sccc23)oc(-c2ccco2)c1-c1ccco1	84*	48	26	0.2	0.7	30
CCn1c2ccccc2c2nnc(SCC(=O)N3CC(C)OC(C)C3)nc21 (centres undefined)	-33	3	22	1.3	0.8	17
O=C(CSc1n[nH]c(-c2ccc(S(=O)(=O)NC3CCCCC3)cc2)n1)N1CCCC1	51*	-1	87*	0.5	0.1	-13
CCOC(=O)c1oc2cccc(OCC(O)CNC(C)C)c2c1C (centres undefined)	37	6	70*	0.6	0.3	-1
CCCCN(CC)C(=O)CSc1nc2ccccc2c(=O)n1CC1COc2ccccc2O1 (centres undefined)	74*	-5	47	0.3	0.5	13
Cc1noc(C)c1S(=O)(=O)N1CCC(C(=O)NC2CCCc3ccccc32)CC1 (centres undefined)	-34	-3	-5	1.3	1.1	2
CCc1ccc(C2CC(c3ccc(Cl)cc3)=NNC2=O)cc1 (centres undefined)	40	-3	84*	0.6	0.2	0
Cn1c(C(=O)NC2CCCC2)cc2c(=O)n(C)c3ccccc3c21	5	-1	56*	1	0.4	-16
CCc1ccc2c(c1)c1nnc(NN)nc1n2CC	.	0	.	.	.	26
Cc1cccc(C)c1-n1c(SCC(=O)NCc2ccco2)nc2ccccc2c1=O	32	.	44	0.7	0.6	.
CC(=O)NC1=C(C#N)C(c2ccccc2)c2c(ccc3ccccc23)O1 (centres undefined)	95*	-5	91*	0	0.1	17
CCn1c(Sc2ccc(N)cc2Cl)nc2ccccc21	-127	0	87*	2.3*	0.1	10
Cc1cc(NC(=O)c2ccc(Cn3nc(C)c(Br)c3C)o2)no1	32	0	49	0.7	0.5	-16
COC(=O)c1ccccc1NC(=O)CN1C(=O)c2ccccc2S1(=O)=O	3	-4	13	1	0.9	8
Cc1c(NC(=O)c2ccccc2F)c(=O)n(-c2ccccc2)n1C	-2	1	2	1	1	5
COc1ccc(C2C(C#N)=C(N)OC3=C2C(=O)CC(C)(C)C3)c([N+](=O)[O-])c1OC (centres undefined)	71*	.	21	0.3	0.8	.
COc1ccccc1OCc1ccc(C(=O)Nc2ccncc2)o1	98*	-4	100*	0	0	30
COc1cccc(Nc2ncccc2C(=O)Nc2ccccc2)c1	25	-4	22	0.7	0.8	-3
SMILES	CYP2C9 inhib	CD11b adhes enh	CYP2C19 inh	CYP2C9 activ	CYP2C19 activ	CD11b adhes inh
CN1CCN(/N=C/c2nc(-c3ccccc3Cl)n3ccccc23)CC1	.	0	.	.	.	1
CCn1c(=O)cc(SCC(=O)NCCCN2CCN(c3ccc(F)cc3)CC2)c2ccccc21	-28	4	29	1.3	0.7	-4
O=C(CSc1ncn[nH]1)N1N=C2/C(=C/c3ccco3)CCCC2C1c1ccco1 (centres undefined)	94*	1	88*	0.1	0.1	-22
O=C(Cc1ccccc1)NCC(=O)N1CCCCCC1	11	0	24	0.9	0.8	-50
COC(=O)c1cccc(NS(=O)(=O)c2ccc(OC)c(OC)c2)c1C	43	-5	19	0.6	0.8	10
Cc1ccc(CNC(=O)C(Cc2ccccc2)NS(=O)(=O)c2cccs2)cc1 (centres undefined)	2	-5	61*	1	0.4	-9
Cc1cc(NC(=O)C2CC(=O)OC2c2ccccc2)no1 (centres undefined)	12	-5	52*	0.9	0.5	-8
